The record followed here is PubChem BioAssay.

Assay [1] is described as follows: stimulators of nuclear beta-catenin in C2C12, primary screen, imaging, WNT3A-conditioned medium, mouse C2C12, NPC library (AID 1117326; in the data active = nuclear beta-catenin stimulation mostly above about 4.2%, no sharp cut-off; inactive = mostly below about 10%). To be noted: stronger effect = higher value.
Assay [2] in a line: liver-stage malaria parasite growth inhibition, primary screen, cell-based, HepG2, luciferase luminescence, HepG2 viability (AID 624349).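 Also: 100% = mean of DMSO negative control wells on the same plate.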 To be noted: P. berghei liver stage in HepG2, luciferase luminescence, concentration not given here; parasite load remaining: stronger effect = lower value; viability: measured here: HepG2 viability without parasites.

Several values for one entry are separate records, joined by “and”; a condition that tells them apart may be missing. Equal values may be shown once. Activity calls are given as the source filed them. Rule as the data show it, unless noted: active = parasite load remaining mostly below about 12% (no sharp cut-off); inactive = mostly above about 10%.

Turning to `NC(N)=NS(=O)(=O)c1ccc(N)cc1`, the nuclear beta-catenin stimulation is 0.5% (inactive) in assay [1] (at 10 µM) and 0.1% in assay [1] (stimulation, at 2 µM).
A word on the viability: it is a read-out of living cells in per cent, often relative to untreated cells. For `Nc1ccc(C(=O)O)cc1`, in assay [2], the parasite load remaining was 102% (inactive) and 75.6% (inactive); the viability is 74.3% and 91.3%. Moreover, the nuclear beta-catenin stimulation in assay [1] (at 10 µM) was -0.9% (inactive). Moreover, the nuclear beta-catenin stimulation in assay [1] (stimulation, at 2 µM) is 0.3%.
With `COc1ccc2cc3[n+](cc2c1OC)CCc1cc2c(cc1-3)OCO2`, in assay [2], the parasite load remaining is 31.4% (inactive) and 124% (inactive) and 72.9% (inactive); the viability is 103% and 67.6% and 82.6%. Also, the nuclear beta-catenin stimulation in assay [1] (at 10 µM) was 0.6% (inactive). Also, in assay [1] (stimulation, at 2 µM), the nuclear beta-catenin stimulation was determined as 0%.
For the compound `CCCCC(CC)CN1CN(CC(CC)CCCC)CC(C)(N)C1` (configuration not stated), in assay [2], the parasite load remaining was 136% (inactive) and 95.8% (inactive) and 66.4% (inactive); the viability was 98.8% and 69.2% and 87.2%. In assay [1] (at 10 µM), the nuclear beta-catenin stimulation was -4.8% (inactive). The nuclear beta-catenin stimulation in assay [1] (stimulation, at 2 µM) was 3.6%.
Consider `CN(Cc1cc(Br)cc(Br)c1N)C1CCCCC1`, for which, in assay [2], the parasite load remaining was 167% (inactive) and 46% (inactive) and 10.9% (inactive); the viability was 89% and 109% and 68%. The nuclear beta-catenin stimulation in assay [1] (at 10 µM) was -0.1% (inactive). Besides, in assay [1] (stimulation, at 2 µM), the nuclear beta-catenin stimulation was -0.5%.
Regarding `O=C1OCCN1/N=C/c1ccc([N+](=O)[O-])o1`, the nuclear beta-catenin stimulation is 1.7% (inactive) in assay [1] (at 10 µM) and -0.6% in assay [1] (stimulation, at 2 µM).
Take `CN(C)c1ccc(C(=C2C=CC(=[N+](C)C)C=C2)c2ccc(N(C)C)cc2)cc1`: the parasite load remaining in assay [2] was -0.57% (inactive) and -0.18% (inactive). In addition, the viability in assay [2] is 16.5% and 0%. Moreover, the nuclear beta-catenin stimulation was 1% (inactive) in assay [1] (at 10 µM) and 28.6% in assay [1] (stimulation, at 2 µM).
Take `O=C(O)P(=O)(O)O`: in assay [2], the parasite load remaining was 127% (inactive) and 15.8% (inactive); the viability is 69.2% and 92.6%. In addition, the nuclear beta-catenin stimulation in assay [1] (at 10 µM) is 0.2% (inactive). For the same compound, the nuclear beta-catenin stimulation in assay [1] (stimulation, at 2 µM) is -0.8%.
`Cc1cc(C)nc(NS(=O)(=O)c2ccc(N)cc2)n1`: the parasite load remaining in assay [2] was 78.5% (inactive) and 292% (inactive) and 25.7% (inactive). For the same compound, the viability in assay [2] was 96.6% and 70.6% and 93.3%. Also, the nuclear beta-catenin stimulation was 0.2% (inactive) in assay [1] (at 10 µM) and 0.2% in assay [1] (stimulation, at 2 µM).
With `Cc1onc(-c2ccccc2Cl)c1C(=O)N[C@@H]1C(=O)N2[C@@H]1SC(C)(C)[C@@H]2C(=O)O`, the nuclear beta-catenin stimulation in assay [1] (at 10 µM) is 0.5% (inactive); in assay [1] (stimulation, at 2 µM) it was 0.3%.
On to `C[C@]12CC[C@@H]3c4ccc(O)cc4CC[C@H]3[C@@H]1C[C@@H](O)[C@@H]2O`, for which, in assay [2], the parasite load remaining was 68.5% (inactive) and 32.3% (inactive); the viability was 70% and 67.5%. The nuclear beta-catenin stimulation in assay [1] (at 10 µM) is 4.3% (inactive). In assay [1] (stimulation, at 2 µM), the nuclear beta-catenin stimulation came to 3%.
`CCCCC1C(=O)N(c2ccccc2)N(c2ccc(O)cc2)C1=O` (configuration not stated): in assay [2], the parasite load remaining was 75.4% (inactive) and 73.9% (inactive) and 45.8% (inactive); the viability was 80.4% and 71.7% and 90.8%. Also, in assay [1] (at 10 µM), the nuclear beta-catenin stimulation was 66.2% (active). In assay [1] (stimulation, at 2 µM), the nuclear beta-catenin stimulation was 2.3%.
As to `Nc1nccs1`, in assay [2], the parasite load remaining was 56.3% (inactive) and the viability worked out at 97.8%. The nuclear beta-catenin stimulation in assay [1] (at 10 µM) is -1.6% (inactive). The nuclear beta-catenin stimulation in assay [1] (stimulation, at 2 µM) turned out to be 0.3%.
Consider `Nc1ccc(N=Nc2ccccc2)c(N)n1`, for which the parasite load remaining in assay [2] is 122% (inactive) and 140% (inactive) and 51.9% (inactive). Further, the viability in assay [2] is 90.8% and 67.3% and 81.9%. Also, the nuclear beta-catenin stimulation in assay [1] (at 10 µM) is 5.9% (inactive); in assay [1] (stimulation, at 2 µM), 3.5%.
Turning to `Cc1cc(C(C)(C)C)c(O)c(C(C)(C)C)c1`, the parasite load remaining in assay [2] is 72.6% (inactive). For the same compound, the viability in assay [2] was found to be 95.9%. The nuclear beta-catenin stimulation was 1.4% (inactive) in assay [1] (at 10 µM) and 0.1% in assay [1] (stimulation, at 2 µM).
For `O=C(O)c1ccc(S(=O)(=O)N(Cl)Cl)cc1`, in assay [2], the parasite load remaining was 101% (inactive) and 53.6% (inactive); the viability is 75.7% and 97.7%. The nuclear beta-catenin stimulation in assay [1] (at 10 µM) was 0.3% (inactive). In addition, in assay [1] (stimulation, at 2 µM), the nuclear beta-catenin stimulation was 1.7%.
As to `COc1ccc2cc1Oc1ccc(cc1)C[C@H]1c3c(cc4c(c3Oc3cc5c(cc3OC)CCN(C)[C@@H]5C2)OCO4)CCN1C`, the parasite load remaining in assay [2] was 105% (inactive). The viability in assay [2] was determined as 82.3%. Moreover, the nuclear beta-catenin stimulation in assay [1] (at 10 µM) was 64.7% (active); in assay [1] (stimulation, at 2 µM), 7.1%.
For the compound `O=C(CCCCC(=O)Nc1c(I)cc(I)c(C(=O)O)c1I)Nc1c(I)cc(I)c(C(=O)O)c1I`, the parasite load remaining in assay [2] was 81.3% (inactive). Besides, in assay [2], the viability was determined as 93.2%. Further, the nuclear beta-catenin stimulation is 1.1% (inactive) in assay [1] (at 10 µM) and 3.3% in assay [1] (stimulation, at 2 µM).
With `CC1CCc2cc(F)cc3c(=O)c(C(=O)O)cn1c23` (configuration not stated), the nuclear beta-catenin stimulation was 3.1% (inactive) in assay [1] (at 10 µM) and -1.1% in assay [1] (stimulation, at 2 µM).
`O=C(NC(Cc1cc(=O)[nH]c2ccccc12)C(=O)O)c1ccc(Cl)cc1` (configuration not stated): in assay [2], the parasite load remaining is 149% (inactive) and 24.1% (inactive); the viability was 88.8% and 69%. In assay [1] (at 10 µM), the nuclear beta-catenin stimulation is -0.8% (inactive). In addition, the nuclear beta-catenin stimulation in assay [1] (stimulation, at 2 µM) was -1%.
Take `Nc1cc(-c2ccncc2)c[nH]c1=O`: in assay [2], the parasite load remaining is 103% (inactive) and the viability was 98.5%. For the same compound, the nuclear beta-catenin stimulation in assay [1] (at 10 µM) is 0.5% (inactive). In addition, the nuclear beta-catenin stimulation in assay [1] (stimulation, at 2 µM) stood at 1.7%.
`C=CCSCC1Nc2cc(Cl)c(S(N)(=O)=O)cc2S(=O)(=O)N1` (configuration not stated): in assay [2], the parasite load remaining is 134% (inactive) and 105% (inactive) and 42.5% (inactive); the viability is 102% and 73.3% and 104%. The nuclear beta-catenin stimulation in assay [1] (at 10 µM) is 0.3% (inactive). In assay [1] (stimulation, at 2 µM), the nuclear beta-catenin stimulation turned out to be 0.6%.
In the case of `Cc1c(NC(C)C)c(=O)n(-c2ccccc2)n1C`, in assay [2], the parasite load remaining was 102% (inactive) and 160% (inactive); the viability is 100% and 89.9%. Besides, in assay [1] (at 10 µM), the nuclear beta-catenin stimulation was 3.6% (inactive). Moreover, the nuclear beta-catenin stimulation in assay [1] (stimulation, at 2 µM) was determined as 7%.
In the case of `COc1ccc(C(=O)c2ccccc2)c(O)c1`, in assay [2], the parasite load remaining was 175% (inactive) and 149% (inactive) and 68.3% (inactive); the viability is 96.8% and 72.8% and 91.5%. Besides, the nuclear beta-catenin stimulation in assay [1] (at 10 µM) is 1.5% (inactive). Also, the nuclear beta-catenin stimulation in assay [1] (stimulation, at 2 µM) worked out at 1%.
`O=C(Cn1ccnc1[N+](=O)[O-])NCCO`: the parasite load remaining in assay [2] is 107% (inactive) and 46.8% (inactive). In addition, in assay [2], the viability is 103% and 102%. The nuclear beta-catenin stimulation in assay [1] (at 10 µM) was -1.8% (inactive); in assay [1] (stimulation, at 2 µM), 0.3%.
